# PubChem BioAssay (NCATS)
# Records with an inconclusive call do not appear. A number with no mark means an inactive call. Activity calls are given as the source filed them. Calls follow the shape of the dose curve; as a rule, active = well fitted inhibition curve with a large enough effect; inconclusive = small, poorly fitted or top-dose-only effect; inactive = no such curve, though single readings can be large or run the other way.
# Target: Protein phosphatase 1D (Homo sapiens) (UniProt O15297)
# Sequence (O15297 whole entry, looked up): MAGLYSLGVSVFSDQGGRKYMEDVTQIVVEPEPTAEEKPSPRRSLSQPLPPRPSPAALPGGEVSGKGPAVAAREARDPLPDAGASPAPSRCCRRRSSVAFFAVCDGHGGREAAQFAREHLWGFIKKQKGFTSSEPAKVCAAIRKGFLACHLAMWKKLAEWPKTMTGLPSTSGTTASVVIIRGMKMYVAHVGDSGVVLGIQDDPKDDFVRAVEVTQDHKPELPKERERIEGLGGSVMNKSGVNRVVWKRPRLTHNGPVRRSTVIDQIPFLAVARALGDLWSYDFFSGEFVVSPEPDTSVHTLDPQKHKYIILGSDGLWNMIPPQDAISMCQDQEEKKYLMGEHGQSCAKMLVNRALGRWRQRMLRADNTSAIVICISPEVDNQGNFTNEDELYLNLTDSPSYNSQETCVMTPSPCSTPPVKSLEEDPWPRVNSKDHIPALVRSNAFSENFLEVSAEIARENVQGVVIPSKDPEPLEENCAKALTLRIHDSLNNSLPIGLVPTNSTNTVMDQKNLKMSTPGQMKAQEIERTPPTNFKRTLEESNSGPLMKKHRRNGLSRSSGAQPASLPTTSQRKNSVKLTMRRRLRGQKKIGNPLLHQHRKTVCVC
# Test: RapidFire Mass Spectrometry qHTS Assay for Modulators of WT P53-Induced Phosphatase 1 (WIP1) (AID 1347424)
# Details: WIP1 dephosphorylation of phosphopeptide, RapidFire MS; series mostly up to 63 µM; activity change, negative = inhibition: at the top concentration
# Source text: Assay Provider (PI): Nathan Coussens Ph. D.
# National Center for Advancing Translational Sciences (NCATS), Rockville, MD
# National Institute of Health (NIH), Bethesda, Maryland
# WT P53-Induced Phosphatase 1 (WIP1) is a member of the magnesium-dependent serine/threonine protein phosphatase (PPM) family and is induced by P53 in response to DNA damage. In several human cancers, the WIP1 protein is overexpressed, which is generally associated with a worse prognosis. Although WIP1 is an attractive therapeutic target, no potent, selective, and bioactive small-molecule modulator with favorable pharmacokinetics has been reported. Phosphatase enzymes are among the most challenging targets for small molecules because of the difficulty of achieving both modulator selectivity and bioavailability. Another major obstacle has been the availability of robust and physiologically relevant phosphatase assays that are suitable for high-throughput screening.
# Here, we describe two orthogonal biochemical WIP1 activity assays that utilize phosphopeptides from native WIP1 substrates. We optimized a RapidFire MS assay to quantify the enzymatically dephosphorylated peptide reaction product in a 384-well format. Additionally, a redshifted Rhodamine-PBP fluorescence assay was optimized in a 1,536-well format to enable real-time WIP1 activity measurements through the detection of the orthogonal reaction product, Pi. We validated these two optimized assays by quantitative high-throughput screening against the National Center for Advancing Translational Sciences (NCATS) Pharmaceutical Collection and used secondary assays to confirm and evaluate inhibitors identified in the primary screen.
# SEQUENCE No. (e.g., 1, 2, 3, etc.); […] (e.g., Cells, Incubation, Reagent, etc.); VALUE; DESCRIPTION
# 1; Reagent; 50 uL; dispensed assay buffer: 0.1% formic acid in water (10 uL : 40 uL) solution in column 1
# 3; Library Compounds; 63 nL; library compounds in DMSO, columns 3-24
# 4; Control Compounds; 63 nL; DMSO in wells I-P, columns 1-2, GSK830371 (10 uM, final) in wells A-H, column 2
# 5; Time; 1 hr; incubation
# 6; Substrate; 2 uL; VEPPL-pS-QETFS (10 uM) in assay buffer, column 2-24
# 7; Time; 5 min; incubation
# 8; Reagent; 2 uL; 0.5% formic acid in water, columns 2-24
# 9; Reagent; 38 uL; VEPPL-S-QETF*S in 0.1% formic acid, columns 2-24
# 10; Detection; mass spec; RapidFire mass spectrometry
# NOTES (numbers refer to sequence above)
# 1, 2, 6; dispensed reagent in White Nunc 384-well PP microplates (264573); assay buffer: 50 mM Tris-HCl pH 7.5, 30 mM MgCl2, 1 mM TCEP, 0.1 mM EGTA, 75 ug/mL BSA.
# 2, 6, 8, 9; Dispensed with BioRaptr (Beckman Coulter)
# 2, 6, 9; Final concentrations: 10 nM WIP1; 2 uM VEPPL-pS-QETFS; 1 uM VEFFL-S-QETF*S
# 3 & 4; Kalypsys Pintool transfer (Wako USA), Tip wash sequence: water, DMSO, methanol, 20 sec vacuum dry.
# 5 & 7; incubation at room temperature
# 10; RapidFire mass spectrometry read using the Agilent RapidFire 360 (Clausse, 2019)
# Clausse V, et al. Physiologically relevant orthogonal assay for the discovery of small-molecule modulators of WIP1 […] in high-throughput screens. J Biol Chem. 2019, 294(46): 17654-17668. doi:10.1074/jbc.RA119.010201
Structure (SMILES),"activity change, negative = inhibition",Potency
CCN(CC)CCOCCOC(=O)C1(c2ccccc2)CCCC1,14.1%,
CCN(Cc1ccncc1)C(=O)C(CO)c1ccccc1 (stereo not given),-9.86%,
FC(F)(F)c1ccccc1-n1ccnc1,2.35%,
C[C@]12CCC(=O)C=C1CC[C@@H]1[C@@H]2C(=O)C[C@@]2(C)[C@H]1CC[C@]2(O)C(=O)CO,1.57%,
COC(=O)[C@H]1[C@H]2C[C@@H]3c4[nH]c5cc(OC)ccc5c4CCN3C[C@H]2C[C@@H](OC(=O)c2cc(OC)c(OC)c(OC)c2)[C@@H]1OC,34%,
CCCN1C[C@H](CSC)C[C@@H]2c3cccc4[nH]cc(c34)C[C@H]21,1.99%,
CC1=NS(=O)(=O)c2cc(Cl)ccc2N1,-3.63%,
COc1ccc([C@@H]2Sc3ccccc3N(CCN(C)C)C(=O)[C@@H]2OC(C)=O)cc1,7.72%,
Cc1cccc(C)c1NC(=O)C(C)N (stereo not given),-2.93%,
CCOC(=O)C1=C(C)NC(C)=C(C(=O)OC)C1c1cccc([N+](=O)[O-])c1 (stereo not given),0.226%,
O=C(O)CN(CCOCCOCCN(CC(=O)O)CC(=O)O)CC(=O)O,15.2% [at 0.505 µM],
c1cnc(N2CCN(Cc3ccc4c(c3)OCO4)CC2)nc1,-3.02%,
Cc1nc2ccccn2c(=O)c1CCN1CCC(C(=O)c2ccc(F)cc2)CC1,-2.39%,
Nc1ncn([C@@H]2O[C@H](CO)[C@@H](O)[C@H]2O)c(=O)n1,-4.53%,
CC(N=C(NC#N)Nc1ccncc1)C(C)(C)C (stereo not given),4.72%,
COC(=O)C1=C(C)NC(C)=C(C(=O)OCCN(C)Cc2ccccc2)C1c1cccc([N+](=O)[O-])c1 (stereo not given),54.8%,
CC(C)(C)c1ccc(C(=O)CCCN2CCC(OC(c3ccccc3)c3ccccc3)CC2)cc1,73.2%,
CCN(CC)CCNC(=O)c1cc(S(C)(=O)=O)ccc1OC,1.97%,
O=C1CC2(CCCC2)CC(=O)N1CCCCN1CCN(c2ncccn2)CC1,-10.5%,
CN(C)CCCN1c2ccccc2Sc2ccc(C(F)(F)F)cc21,29.2%,

Structure (SMILES),"activity change, negative = inhibition",Potency
CN1C(=O)CC[C@H]1c1cccnc1,3.55%,
CNCCC(Oc1ccccc1OC)c1ccccc1 (stereo not given),1.36%,
COc1cc2c(cc1OC)-c1cc(=Nc3c(C)cc(C)cc3C)n(C)c(=O)n1CC2,37.8%,
Cc1cc(C)c(/C=C2\C(=O)Nc3ccccc32)[nH]1,-2.14%,
CC(C)(Oc1ccc(CCNC(=O)c2ccc(Cl)cc2)cc1)C(=O)O,5.2%,
CCCCNC(=O)NS(=O)(=O)c1ccc(C)cc1,-6.68%,
C[C@@H](O)[C@H]1C(=O)N2C(C(=O)O)=C(SCCN=CN)C[C@H]12,0.596%,
CCN(CC)CC(=O)Nc1c(C)cccc1C,-1.63%,
CN(C)CCOC(=O)COc1ccc(Cl)cc1,2.67%,
CCCCOCCOCCOCc1cc2c(cc1CCC)OCO2,,inactive
NC(=O)c1cn(Cc2c(F)cccc2F)nn1,-1.35%,
O=C(O)CN(CCN(CC(=O)O)CC(=O)O)CCN(CC(=O)O)CC(=O)O,-5.25% [at 26.6 µM],
COCCCC/C(=N\OCCN)c1ccc(C(F)(F)F)cc1,27.8%,
CCn1nc(C(=O)O)c(=O)c2cc3c(cc21)OCO3,1.32%,
CCCCCCCC/C=C\CCCCCCCC(=O)NCc1ccc(O)c(OC)c1,42.7%,
C[N+](C)(C)CCOC(=O)CCC(=O)OCC[N+](C)(C)C,7.04%,
CN(C(=O)CCCOc1ccc2[nH]c(=O)ccc2c1)C1CCCCC1,3.65%,
NCCCNCCSP(=O)(O)O,0.628% [at 12.6 µM],
CC(C)NNC(=O)c1ccncc1,-0.767%,
CCCNC(C)C(=O)Nc1ccccc1C (stereo not given),5.35%,
